Shown are actives, neighbours in structure and some others; about 8.7% of the full set was active somewhere.
Sfp inh: blocks B. subtilis Sfp PPTase activity | Q9F4F7 | Biochemical Sfp PPTase activity, qHTS | Potency, µM, without a hit: largest response in the series, negative = inhibition, usual class: inhibitors | actives 3.5% (n = 310,000) | AID 1490;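 also: the enzyme is Sfp with the accession as filed and its product quenches rhodamine fluorescence; 0% = enzyme reaction without inhibitor and -100% = no enzyme wells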
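With Hepes-Na pH 7.6 buffer containing 10 mM MgCl2, Sfp (15 nM) modified BHQ-2-YbbR (12.5 uM) using rhodamine-CoA (5 uM). Two reads 30 minutes apart at 525/598 nm yielded each well's rate.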
JMJD2A Tudor inh: inhibitors of human JMJD2A Tudor domain | O75164 | AlphaScreen JMJD2A-Tudor / H3K4me3 peptide binding | Potency, µM (top dose mostly 114 µM), for inactives: top-dose activity change, negative = inhibition, usual class: inhibitors | actives 4.4% (n = 390,000); also: % is scaled to controls: 0 for no effect and ±100 for the full control effect; nearly all actives have a fitted effect of over 50% in size
HP1b chromo inh: blocks HP1-beta chromodomain binding to methylated histone tails | P83916 | AlphaScreen HP1-beta / biotin-H3K9me3 peptide binding | Potency, µM (titrated, usually from 114 µM), for the others: at the highest dose activity change, negative = inhibition, most hits filed as inhibitors | actives 0.56% (n = 390,000) | AID 540317; also: nearly all actives have a fitted effect of over 70% in size
Target sequence (P83916 whole entry, looked up): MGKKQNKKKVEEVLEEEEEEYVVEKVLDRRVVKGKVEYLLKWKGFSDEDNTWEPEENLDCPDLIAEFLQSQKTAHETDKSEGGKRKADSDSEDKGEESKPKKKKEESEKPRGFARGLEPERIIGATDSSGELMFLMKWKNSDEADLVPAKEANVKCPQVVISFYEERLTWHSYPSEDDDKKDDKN
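AlphaScreen: HP1-beta (50 nM) preformed 30 min with biotin-H3(1-18)K9me3 peptide (50 nM) in PBS pH 7.4, 0.01% Tween-20. Compound added for 30 min at RT, then streptavidin donor/nickel chelate acceptor beads (10 ug/mL) for 30 min.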
12-LOX inh: inhibitors of human 12S-lipoxygenase ALOX12; P18054; purified 12hLO, xylenol orange hydroperoxide absorbance; Potency, µM (doses to about 108 µM), for the others: at the highest dose activity change, negative = inhibition, hits mostly inhibitors; actives 1.1% (n = 580,000); AID 1671190; also: % is scaled to controls: 0 for no effect and ±100 for the full control effect
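Purified human 12hLO at 150 nM in 25 mM Hepes, 0.01% Triton X-100, pH 7.0, preincubated 15 min at room temperature with compound. Reaction started with 40 uM arachidonic acid, 30 min at room temperature. Hydroperoxide measured by Fe-xylenol orange, 573/405 nm absorbance ratio.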
G9a inh: G9a (human) methyltransferase inhibition; G9a H3K9 monomethylation, AlphaScreen, 2 h; Potency, µM (highest dose often 102 µM), for inactives: at the top dose activity, negative = inhibition, actives largely listed as inhibitors; Q96KQ7; actives 8.8% (n = 350,000); also: % is scaled to controls: 0 for no effect and ±100 for the full control effect; nearly all actives have a fitted effect of over 75% in size
Target sequence (Q96KQ7 913-1193 limits assumed): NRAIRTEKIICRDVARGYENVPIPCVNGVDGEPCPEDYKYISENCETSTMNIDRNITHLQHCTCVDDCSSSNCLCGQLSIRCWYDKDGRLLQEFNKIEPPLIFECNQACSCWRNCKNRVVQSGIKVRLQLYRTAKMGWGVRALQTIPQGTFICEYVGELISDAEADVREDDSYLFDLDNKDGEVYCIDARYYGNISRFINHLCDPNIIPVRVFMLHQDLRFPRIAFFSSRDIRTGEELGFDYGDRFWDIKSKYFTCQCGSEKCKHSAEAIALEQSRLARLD
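Using a bead-based AlphaScreen, monomethylated H3K9 product from 2 h room-temperature reactions (G9a 20 nM, peptide 500 nM, SAM 20 uM) was detected with 0.5 ug/mL rabbit anti-H3K9me1 antibody.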
BAZ2B block: inhibitors of human BAZ2B bromodomain; Q9UIF8; AlphaScreen BAZ2B-H3K14Ac peptide displacement; Potency, µM (doses to about 114 µM), for the others: at the highest dose activity change, negative = inhibition, usual class: inhibitors; actives 4.4% (n = 360,000); AID 504333; also: % is scaled to controls: 0 for no effect and ±100 for the full control effect; nearly all actives have a fitted effect of over 60% in size
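Complex of BAZ2B and biotin-H3K14Ac (50 nM apiece) forms over 30 min at RT, then faces library compounds up to 110 uM for another 30 min; AlphaScreen beads added, 20 min dark incubation, luminescence read.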
Numbers without * were called inactive; ? = inconclusive; . = no result given; ! = a repeat was not active; [ ] = another dose, or the depositor's remark. Calls follow the shape of the dose curve; as a rule, active = well fitted curve in the direction sought with a large enough effect; inconclusive = small, poorly fitted or top-dose-only effect, or another doubt; inactive = no such curve, though single readings can be large; an effect the other way counts as inactive or inconclusive. Potency is read from the fitted curve at half-maximal effect.

SMILES | Sfp inh | JMJD2A Tudor inh | HP1b chromo inh | 12-LOX inh | G9a inh | BAZ2B block
O=C(c1cccc(OC2CN(Cc3ccc(F)cc3Cl)C2)c1)N1CCOCC1 | . | . | . | 46% | . | .
CC(C)CN(C(=O)CN1CCN(c2ccc(O)cc2)CC1)c1c(N)n(CC(C)C)c(=O)[nH]c1=O | 25µM* | ? | 50µM* | -22% | ? | -6%
Cc1sc2nc3ccc(N4CCCC4)nn3c(=O)c2c1C | 25µM* | -10% | 11% | -15% | 35µM* | -2%
O=C(Cn1c(=O)oc2cc(S(=O)(=O)N3CCOCC3)ccc21)c1ccc2c(c1)OCCO2 | . | . | . | 2% | . | .
COc1cc2nc(CN(C)CC(=O)Nc3ccc(N4CCOCC4)cc3)[nH]c(=O)c2cc1OC | 3.5µM* | 2%[57.1 µM] | -17% | 0% | -6%[59 µM] | -8%
Cc1cc(SCC(=O)N/N=C/c2ccc(O)c(O)c2O)c(C)cc1Br | 10µM* | 50µM* | ? | ? | ? | -26%
O=C(Cc1ccc(Br)cc1)Nc1ccc(S(=O)(=O)Nc2ncccn2)cc1 | -8% | -11% | 58% | -3% | . | -6%
Cc1cc(C)n2c(Nc3c(C)cccc3C)c(-c3ccccn3)nc2n1 | . | . | . | -8% | . | .
CCCCCCCCCCS(=O)CCO (stereo unspecified) | . | . | . | 5% | . | .
c1ccc(-c2cn3c(n2)CO[C@@H](CNC2CCOCC2)C3)cc1 | . | . | . | 88%[176 µM] | . | .
CCN1/C(=C/c2ccc3ccccc3[n+]2CCCS(=O)(=O)[O-])C=Cc2cc(C)ccc21 | -21% | -11% | -15% | 45µM* | 10µM* | 45µM*
O=C(NNC(=O)C1CC1c1ccccc1)NC1CCCCC1 (stereo unspecified) | . | . | . | -1% | . | .
CCC(C)NC(=O)NCc1c(-n2cccc2)sc2c1CCN(C)C2 (stereo unspecified) | . | . | . | -7% | . | .
Cc1ccc(NS(=O)(=O)c2cccc(Cl)c2Cl)cc1S(=O)(=O)N(C)C | . | . | . | 2% | . | .
O=C(Nc1cc2c3c(c1)CC(=O)N3CCC2)c1ccco1 | . | -15% | -3% | -2% | 35µM* | -19%
C#CCOCCOCCOCCNc1nc(N2CCN(C(=O)[C@H](CCCN=C(N)N)n3cc(C(N)[C@@H](C)CC)nn3)CC2)nc(N2CCN(C(=O)[C@H](CCC(=O)O)n3cc([C@@H](N)[C@H](C)CC)nn3)CC2)n1 (stereo partly specified) | . | ? | 8% | -4% | . | .
Cc1oc(-c2ccccc2)nc1CNC(=O)c1ccccc1 | . | . | . | -19% | . | .
COc1ccc(NC(=S)N=Nc2c(O)[nH]c3ccccc23)cc1 | -19% | -13% | 4% | ? | -34% | -27%
CC(C)N1C[C@@H](CO)[C@H](c2nc(-c3cccnc3)no2)C1 | . | . | . | 79% | . | .
CC(=O)Nc1ccc(N=Cc2c(O)ccc3ccccc23)cc1 | -2% | -27% | 1% | -24% | 1.8µM* | -25%
CCc1cccc(NC(=O)c2ccc3c(c2)N(CC)C2CCCCCN2C3=O)c1 (stereo unspecified) | . | . | . | 12% | . | .
CSc1ccc(C2C(C#N)=C(N)Oc3c2ccc(=O)c2c(C)oc(C)c32)cc1 (stereo unspecified) | 56µM* | 56µM* | ? | ? | 32µM* | ?
Cc1ccc(S(=O)(=O)CNC(=S)c2ccc3ccccc3c2)cc1 | 56µM* | ? | -18% | ? | 8.9µM* | ?
Cc1ccc(/C=C(/C#N)c2nc3ccccc3[nH]2)o1 | . | . | . | -67% | . | .
CNC(=O)C1(NC(=O)CNC(=O)CC(C)(C)C)CCCCC1 | . | . | . | -6% | . | .
SMILES | Sfp inh | JMJD2A Tudor inh | HP1b chromo inh | 12-LOX inh | G9a inh | BAZ2B block
O=C1N/C(=N\c2ccccn2)SC1Cc1ccc(Cl)cc1 (stereo unspecified) | 23% | 25µM* | 1% | ? | ? | -18%
COc1ccc(CCC(=O)N2CCCC(Nc3ccc(C)c(C)c3)C2)cc1OC (stereo unspecified) | 7% | ? | -14% | -16% | 45µM* | ?
Cn1c(SCC(=O)N2c3ccccc3Sc3ccc(Cl)cc32)nnc1-c1ccco1 | -18% | ? | 2% | -20% | ? | ?
O=C(Cc1ccsc1)N1CCC2(CC1)CC(N(Cc1ccc(F)cc1)C1CC1)CCO2 (stereo unspecified) | . | . | . | 22% | . | .
COC(=O)c1ccc2c(=O)n(CCCCCC(=O)O)c(=S)[nH]c2c1 | -11% | 50µM* | 42% | -7% | 45µM* | -28%
O=S(=O)(c1cccc(NC(=S)NCc2ccco2)c1)N1CCOCC1 | 5% | -15% | 16% | -19% | ? | -10%
CC(C)(C)NC(=O)NC(=O)CN1CCN(c2ccc(O)cc2)CC1 | -93% | 22µM* | ? | -25% | 3.2µM* | -27%
CCN(Cc1ccccc1)C(=O)C1CCN(Cc2sccc2C)CC1 | -1% | 2.8µM* | ? | ? | 8.9µM* | -37%
CN(CCc1ccccn1)Cc1ccc(Cl)cc1Cl | ? | 20µM* | ? | ? | -20%[0.0925 µM] | 50µM*
COc1c(Cl)cc(Cl)cc1CNCc1cccnc1 | . | . | . | -67% | . | .
COc1ccc(C(=O)N/C(=C/c2ccco2)C(=O)N2CCCCCC2)cc1 | 89µM* | -23% | 21% | ? | 35µM* | ?
N#Cc1c(NC(=O)c2ccc(Cn3cc(Br)cn3)o2)sc2c1CCCCC2 | ? | -31% | 23% | 180% | 13% | 11%[57.1 µM]
Cc1ccc(NC(=O)C2CCCCC2)cc1Cl | . | . | . | 17% | . | .
Cc1ccc(-c2ccc(/C=N/N=C3/NC(=O)C(CC(=O)O)S3)o2)c([N+](=O)[O-])c1 (stereo unspecified) | 20µM* | -35% | 1% | -15% | 13%[2.33 µM] | ?
Clc1ccc(-c2nc(-c3ccccn3)no2)cc1 | . | . | . | 14% | . | .
COc1cc(/C=C2\SC(=O)N(Cc3ccc(Cl)cc3)C2=O)cc([N+](=O)[O-])c1O | -19% | 8.9µM* | 13µM* | -102% | -116%[59 µM] | 16µM*
CC1CN(CCCCOc2cccc(Oc3ccccc3)c2)CC(C)O1 (stereo unspecified) | ? | 0.89µM* | ? | ? | -125%[59 µM] | 35µM*
COC(=O)c1ccccc1NC(=O)Cn1c(CCC(=O)O)ccc1-c1ccc(C)cc1 | . | ? | 0% | 9% | ? | ?
COc1cc(NC(=O)c2cnc(N)s2)cc(C(=O)Nc2cccc(C(F)(F)F)c2)c1 | 4% | 32µM* | -14% | -26% | ? | 20µM*
CCOc1cc(C(=S)N2CCOCC2)ccc1OS(=O)(=O)c1ccccc1 | -11% | -19% | 28% | -3% | -6%[59 µM] | -9%
CS(=O)(=O)/C(C#N)=C\c1cnc(S(=O)(=O)c2ccccc2)s1 | 3.5µM* | . | . | . | 1µM* | 50µM*
O=C(O)c1cccc(N/N=C/c2ccc(OC(F)(F)F)cc2)c1 | -1% | ? | 4% | 0% | 14µM* | ?

Screening results: PubChem, National Center for Advancing Translational Sciences (NCATS)
